# Shown are actives, neighbours in structure and some others; about 11% of the full set was active somewhere.
# Pf growth 96h: Primary qHTS for delayed death inhibitors of the malarial parasite plastid, 96 hour incubation | P. falciparum luciferase reporter growth, 96 h | Potency, µM (series often up to 28.7 µM), most hits filed as inhibitors | 320,000 tested, 6.9% active | AID 504834, 2011
#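 Cell-based qHTS: luciferase-tagged P. falciparum in erythrocytes (2% hematocrit, 0.05% parasitemia final) incubated with compounds for 96 hours, 37 C, 5% CO2; luciferase detection reagent then added and luminescence measured.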
# Pf growth 48h: Primary qHTS for delayed death inhibitors of the malarial parasite plastid, 48 hour incubation; Potency, µM (doses to about 28.7 µM), actives largely listed as inhibitors; 310,000 tested, 5.9% active; P. falciparum luciferase growth in erythrocytes, 48 h
#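 Firefly luciferase activity from engineered P. falciparum reports growth; inhibitors lower the luminescent signal. Cultures contained 2% hematocrit erythrocytes at 0.1% final parasitemia.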
# AMA1 RON2 block: qHTS for Inhibitors of AMA1-RON; Towards Development of Antimalarial Drug Lead: Primary Screen. 360,000 tested, 0.2% active. AlphaScreen AMA1-biotinylated RON2 peptide binding. Plasmodium falciparum AMA1 (3D7) - RON2 peptide interaction. AID 720542, 2013. Potency, µM (series often up to 58.2 µM), usual class: inhibitors; also: nearly all actives have a fitted effect of over 45% in size
#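 AMA1 (3D7) with his tag at 25 nM final met compounds first, then biotinylated RON2 peptide at 25 nM; detection used donor plus acceptor beads, 10 µg/mL apiece, read by AlphaScreen after 30 min at room temperature.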
# HCV inhibitor: qHTS Assay for Inhibitors of Hepatitis C Virus (HCV); Huh7.5.1 HCVcc-Cre infection, luciferase reporter, 44 h; Potency, µM (series often up to 41.8 µM), usual class: inhibitors; 340,000 tested, 3.4% active; AID 651820, 2012
#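 After 44 h co-culture of compound, cells and HCVcc-Cre (~0.5 moi), substrate is added for 15 min at room temperature and luciferase measured over 15 sec. Cells were seeded at 1,000/well and pre-cultured 4 h.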
# Hits are given with their value; 0 = inactive; ? = inconclusive; - = no result shown; [ ] = another dose, or the depositor's remark. Calls follow the shape of the dose curve; as a rule, active = well fitted curve in the direction sought with a large enough effect; inconclusive = small, poorly fitted or top-dose-only effect, or another doubt; inactive = no such curve, though single readings can be large; an effect the other way counts as inactive or inconclusive.
SMILES,Pf growth 96h,Pf growth 48h,AMA1 RON2 block,HCV inhibitor
Cc1[nH]n(C(N)=S)c(=O)c1N=Nc1ccc(Br)cc1,0,0,0,0
Nc1nc2ncc(C(=O)c3cc(F)ccc3O)cc2s1,?,0,0,0
O=C(COc1ccc2c(c1)OCO2)Nc1ccccc1C(F)(F)F,?,0,0,0
O=C(Cn1cnc2ccccc2c1=O)Nc1ccc(N2CCOCC2)cc1,0,0,0,0
Cc1cc(N(C)Cc2ccccc2)nc(-c2ccccc2)n1,0,0,0,10µM
Cn1c(N)c(S(=O)(=O)N2CCN(c3ccccc3)CC2)c(=O)n(C)c1=O,0,0,0,0
Cc1[nH]c(=O)c(C(=O)/C=C/c2ccccc2F)c2c1CCCC2,5.2µM,3.3µM,0,2.5µM
CCc1oc(C(=O)O)cc1CN(CC)CC,0,0,0,0
COC(=O)c1ccc(CCc2cc(O)ccc2O)cc1,-,-,0,4µM
Cc1ccc(C(=O)NNc2c3ccccc3nc3ccccc23)cc1,0,13µM,0,11µM
O=C(Nc1cccc(F)c1)C1CCCN(S(=O)(=O)c2cnc[nH]2)C1 (stereo unspecified),9.3µM,0,0,0
Cc1ccc(C)c(C(=O)C(C)OC(=O)CN2C(=O)NC3(CC(C)CC(C)(C)C3)C2=O)c1 (stereo unspecified),0,0,0,0
CN(Cc1cccc(Cl)c1Cl)C(=O)c1cc(S(=O)(=O)N2CCOCC2)ccc1F,-,-,0,0
O=C(NCC1CCCN1S(=O)(=O)c1cccs1)c1c(F)cccc1F (stereo unspecified),?,?,0,?
CC[C@H](C)C(=O)O[C@H]1CCC=C2C=C[C@H](C)[C@H](CC[C@@H]3C[C@@H](O)CC(=O)O3)[C@H]21,0,?,0,0.56µM
CC(C)CCC(O)(c1ccccc1)C(CN1CCOCC1)c1ccccc1 (stereo unspecified),0,2.94µM,0,?
NC(=O)c1ccc(/C=N/O)[n+](Cc2ccccc2)c1,0,0,0,0
CCc1ccc(Nc2cc(C)nc3nc(C)nn23)cc1,0,1.3µM,0,0[8.37 µM]
O=C(COc1ccccc1)Nc1ccc(N2CCN(C(=O)c3ccco3)CC2)cc1,?,?,0,0
Cc1cccc(C)c1OCC(=O)Nc1ccc(N2CCOCC2)cc1,1.5µM,?,0,0
Cc1cccc(CSc2nc3ccccc3c(=O)n2C)c1,?,?,0,22µM
COc1ncnc2c1oc1ccccc12,4.7µM,0,0,0
CCOc1cc(CNCCc2c[nH]c3ccccc23)cc(Cl)c1OC,6.57µM,?,?,10µM
CCOCCOC(=O)c1[nH]c2c(c1C)C(=O)CC(c1ccc(OC)c(OC)c1)C2 (stereo unspecified),1.5µM,?,0,?
O=C(C(=O)N1CCCCC1)c1cn(CC(=O)N2CCCCCC2)c2ccccc12,12µM,?,0,0
SMILES,Pf growth 96h,Pf growth 48h,AMA1 RON2 block,HCV inhibitor
CC(=O)NC(c1ccc([N+](=O)[O-])cc1)c1c(O)ccc2ccccc12 (stereo unspecified),0,?,0,0
Cc1ccc(S(=O)(=O)Nc2cc(=O)[nH]c(SCC(=O)Nc3cccc(C)c3)n2)cc1,0,1.9µM,0,0
COC(=O)c1ccccc1NC(=S)N(Cc1ccc2c(c1)OCO2)Cc1cc2ccc(OC)cc2[nH]c1=O,0,9.3µM,0,?
C=CCNc1oc(-c2cccs2)nc1S(=O)(=O)c1ccccc1,0[1.15 µM],0,0,0
O=C(NC(=S)Nc1ccccn1)c1cncc(Br)c1,0,0,0,0
COc1ccc([N+](=O)[O-])cc1NC(=O)C(C)OC(=O)CSC(C)C(=O)Nc1cc(C)on1 (stereo unspecified),0,0,0,?
COc1ccc(NC(=O)/C(Cl)=C(/Cl)S(=O)(=O)Cc2ccc(C)cc2)cn1,?,-,0,2.5µM
CCOc1ccccc1N(CC(=O)Nc1ccccc1)S(=O)(=O)c1ccccc1,11.7µM,?,0,0
O=C1[C@@H]2Cc3c([nH]c4ccccc34)C(c3ccccc3)N2C(=O)CN1C1CC1 (stereo partly specified),?,?,0,0
Cc1cc(C(=O)NC2CCCc3c2cnn3-c2ccc(C)c(C)c2)n(C)n1 (stereo unspecified),?,?,0,8.9µM
Nc1c(S(=O)(=O)c2cccc(Cl)c2)c2nc3ccccc3nc2n1/N=C/c1ccc(O)c(O)c1,0,7.4µM,-,-
CC(C)(C)c1cnnn1-c1ccc(/C=N/Nc2ccc([N+](=O)[O-])cc2)cc1,0,12µM,0,?
O=C(CNCC1CCCO1)Nc1ccc(N2CCCCCC2)cc1 (stereo unspecified),0.26µM,0,?,0
COc1ccc(CCNc2c3ccccc3nc3ccccc23)cc1OC,1.85µM,1.47µM,0,?
COc1ccc(CN2CCN(S(=O)(=O)c3ccc(F)cc3)CC2)cc1OC,-,-,?,0
Cc1ccc(NC(=O)c2cnc(N3CCN(c4ccccn4)CC3)c3ccccc23)c(Br)c1,?,?,0,7.1µM
COc1ccc(C)cc1NC(=O)c1cc(C2CC2)nc2c1c(C)nn2C1CCS(=O)(=O)C1 (stereo unspecified),-,-,0[11.6 µM],0
CC(C)(C)c1cc(C(=O)N/N=C/c2ccc(-c3ccccc3[N+](=O)[O-])o2)n[nH]1,10µM,12µM,0,?
Cc1ccc(C)c(NC(=O)Cn2cnc3c(oc4ccccc43)c2=O)c1,?,10µM,0,0
O=C(NCCNC(=O)c1cc(Cl)ccc1Cl)c1cnccn1,0,0,0,0
COC(=O)C(NC(=O)c1ccccc1)=C(C)C,4.1µM,0,0,0
COc1cc(C(=O)O[C@H]2C/C(C)=C/CC[C@]3(C)O[C@@H]3C(O)C2C(C)C)cc(OC)c1OC (stereo partly specified),4.1µM,?,0,0
Cc1cc(=O)[nH]c2sc(C(=O)N3c4ccccc4CC3C)c(N)c12 (stereo unspecified),-,-,0,0
O=C(Nc1ccccc1NS(=O)(=O)c1ccc(F)cc1)C1CCC1,0,?,0,0
COc1ccc(NC(=O)c2ccco2)cc1NC(=O)c1ccccc1,0,0,0,0
CCOC(=O)N1CCC(NC(=O)CCc2c(C)nc3c(c(C)nn3-c3ccccc3)c2C)CC1,-,-,0,0
COC(=O)/C=C1/S/C(=N/NC(=O)c2ccccc2OC)NC1=O,12µM,?,0,0
Cc1cc(C)cc(NC(=O)NCc2c(-c3ccccc3)noc2C)c1,?,?,0,?
Cc1cccc2c1N(CCCOc1ccccc1)C(=O)C2=O,0,0,0,0

# Screening results (PubChem BioAssay)
